The record followed here is PubChem BioAssay AID652154 (Broad Institute, 2013).

Among all 360,000 compounds or so, about 4,200 (1.2%) were called active. The sample as a whole holds a higher share of actives than the screen did. A number with no mark means an inactive call.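 Rule for the calls: active = mean replicate inhibition at least 60% with every replicate also reaching 60%; inconclusive = only one of the two criteria is met; inactive = mean below 60% and not all replicates reaching 60%.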

The assay can be described thus: PAX8 transcriptional activity inhibition in RMG-I – RMG-I cells, luciferase, single concentration, primary screen (AID 652154).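 Note: luciferase light reporting Pax8 driven TPO promoter activity; plate controls were median of neutral control wells for no effect and mitoxantrone controls for full effect.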 The following applies: RMG-I TPO-luciferase reporter, SteadyGlo, 24 h; at 12.6 µM; active compounds read high.
The inhibition is the relative decrease from the control value, in per cent. Take `Cc1noc(C)c1NC(=O)N(C)C[C@H]1Oc2ccc(NC(=O)C3CCCCC3)cc2CC(=O)N([C@@H](C)CO)C[C@H]1C`: the inhibition is -10.9%. In the case of `Cc1ccc(S(=O)(=O)N(C)C[C@@H]2OCCCC[C@@H](C)Oc3ccc(NS(=O)(=O)c4ccccc4)cc3C(=O)N([C@H](C)CO)C[C@@H]2C)cc1`, the inhibition was -6.72%. In the case of `C[C@H](CO)N1C[C@H](C)[C@H](CN(C)S(=O)(=O)c2ccc(F)cc2)OCCCC[C@H](C)Oc2ccc(NS(=O)(=O)c3ccc(Cl)cc3)cc2C1=O` it was 87.4% (active). In the case of `COc1cc(C2C(C(=O)Nc3ccccc3OC)=C(C)Nc3ncnn32)ccc1O` (stereo not given) it was 24.6%; in that of `C[C@@H]1CCCCO[C@H](CN(C)C(=O)NC2CCCCC2)[C@H](C)CN([C@H](C)CO)C(=O)c2cc(NS(=O)(=O)c3ccc(Cl)cc3)ccc2O1`, 53.7%; in that of `O=C(NCc1nnnn1-c1ccc(Cl)cc1)c1ccc([N+](=O)[O-])o1`, 77.5% (active). Then `COCC(=O)N(C[C@H]1N[C@H](CO)[C@H]1c1ccc(C2=CCCCC2)cc1)C(C)C`, with 2.09%; and `CN(C)C(=O)c1cccc(-c2ccc([C@H]3[C@@H](CO)N4C(=O)CN(C(=O)C5CC5)C[C@@H]34)cc2)c1`, with -11.3%. Turning to `Cc1noc(C)c1NC(=O)Nc1ccc2c(c1)C(=O)N([C@@H](C)CO)C[C@@H](C)[C@@H](CN(C)CC1CCCCC1)O2`, the inhibition was -11.2%.

Consider `Cc1cc(C(=O)NCCc2ccc(Cl)cc2)c(C)o1`, for which the inhibition is -114%. Then `CN1C(=O)c2cc(NC(=O)c3cscn3)ccc2OC[C@@H]2O[C@H](CC(=O)N3CCCCC3)CC[C@H]21`, with -16.1%. Consider `O=C(c1ccc(F)cc1)N1CC(=O)N2[C@H](C1)[C@@H](c1ccc(C#CC3CC3)cc1)[C@@H]2CO`, for which the inhibition was 27.2%. `C[C@@H]1CN([C@H](C)CO)C(=O)c2cccc(NC(=O)c3nc4ccccc4s3)c2O[C@H]1CN(C)S(=O)(=O)c1ccc(Cl)cc1`: the inhibition is 66.2% (active). In the case of `CC(=O)N[C@@H]1CC[C@@H](CCNC(=O)C2CC2)O[C@H]1CO` it was 11.9%. In the case of `C[C@@H]1CN([C@H](C)CO)C(=O)Cc2cc(NC(=O)C3CC3)ccc2O[C@H]1CN(C)Cc1ccc(Cl)c(Cl)c1` it was 11.3%. In the case of `Cn1c(CCN2CCN(c3ccccn3)CC2)nc2cc(NS(=O)(=O)c3ccc(F)cc3)ccc21` it was 50.3%; in that of `CC(=O)N(C)C[C@@H]1Oc2cc(-c3cccnc3)ccc2S(=O)(=O)N([C@H](C)CO)C[C@H]1C`, -6.51%. `COc1cccc(C(=O)Nc2nc3ccc(S(C)(=O)=O)cc3s2)c1`: the inhibition was 80.8% (active).

With `C[C@@H]1CCCCO[C@@H](CN(C)Cc2ccc(C(=O)O)cc2)[C@@H](C)CN([C@@H](C)CO)C(=O)c2cc(NC(=O)Nc3ccc(C(F)(F)F)cc3)ccc2O1`, the inhibition is -6.61%.

With `COc1ccc(S(=O)(=O)Nc2ccc3c(c2)C(=O)N([C@@H](C)CO)C[C@H](C)[C@H](CN(C)Cc2ccc(C(F)(F)F)cc2)OCCCC[C@@H](C)O3)cc1`, the inhibition is 94.8% (active). As for `Cc1cc(C)cc(N(CC(=O)NCCSCc2ccco2)S(C)(=O)=O)c1`, the inhibition is 3.24%. In the case of `CC(C)Cc1nnc(NC(=O)CCc2ccccc2)s1` it was -22.6%; in that of `Cc1cc(-c2n[nH]c(=S)n2/N=C/C(Br)=C/c2ccccc2)n[nH]1`, 94% (active).

Take `O=C(NCc1nnnn1-c1ccc(Cl)cc1)c1ccc2c(c1)OCO2`: the inhibition is 2.39%. On to `C[C@H](CO)N1C[C@H](C)[C@@H](CN(C)Cc2ccc(Oc3ccccc3)cc2)Oc2ccc(NS(=O)(=O)c3ccc(F)cc3)cc2CC1=O`, for which the inhibition was 78.6% (active). For `COCC(=O)N(C)C[C@@H]1Oc2cc(C#Cc3cccnc3)ccc2S(=O)(=O)N([C@H](C)CO)C[C@H]1C`, the inhibition was 6.54%. Then `CCOc1c(Nc2cccc(Cl)c2)c(=O)c1=O`, with -11.1%; and `O=C(Cc1ccccc1)N1CC2(C1)[C@H](c1ccccc1)[C@@H](CO)N2C(=O)c1cccnc1`, with -7.25%; and `O=C(CN1CCOCC1)N1CCCCN2[C@H](C1)[C@H](c1ccc(-c3ccccc3F)cc1)[C@@H]2CO`, with 0.84%. Then `OC[C@H]1[C@H](c2ccc(-c3ccccc3F)cc2)[C@H]2CN(Cc3cncnc3)CCCCN21`, with 1.13%; and `O=C(Cc1ccccn1)N1[C@@H]2CNc3ccccc3[C@@H]2[C@@H]1CO`, with -15.2%. For the molecule `CO[C@H]1CN(C)C(=O)c2ccc(NC(=O)c3ccno3)cc2OC[C@@H](C)N(S(C)(=O)=O)C[C@H]1C`, the inhibition is -22.4%. In the case of `COc1ccc(-c2cc(C(=O)N(C)Cc3ccc(OC)c(OC)c3OC)c3ccccc3n2)cc1OC` it was 27.1%; in that of `O=C(C[C@H]1C[C@@H]2c3cc(NC(=O)c4cccnc4)ccc3O[C@@H]2[C@@H](CO)O1)NCc1ccccc1F`, -5.11%; in that of `C[C@@H]1CCCCO[C@@H](CN(C)Cc2ccc(Cl)c(Cl)c2)[C@H](C)CN([C@H](C)CO)C(=O)c2cc(NC(=O)Nc3ccc(F)cc3)ccc2O1`, 102% (active). In the case of `COc1cccc(S(=O)(=O)N[C@@H]2CC[C@H](CCNC(=O)Cc3ccncc3)O[C@@H]2CO)c1` it was -23.7%; in that of `Cc1ccc(S(=O)(=O)Nc2ccc3c(c2)C(=O)N([C@H](C)CO)C[C@@H](C)[C@H](CN(C)C(=O)Nc2ccc(C(F)(F)F)cc2)OCCCC[C@H](C)O3)cc1`, 54.1%. As for `O=C(CCl)Nc1ccc(Sc2ccc(NC(=O)CCl)cc2)cc1`, the inhibition was 87.7% (active). Then `CC(C)NC(=O)N[C@H]1CC[C@@H](CC(=O)NCc2ccc(Oc3ccccc3)cc2)O[C@@H]1CO`, with -20.9%; and `COc1cccc(C#Cc2ccc([C@@H]3[C@H](C#N)N[C@H]3CO)cc2)c1`, with -230%. Then `OC[C@H]1[C@@H](c2ccc(-c3ccccc3F)cc2)[C@@H]2CN(Cc3ccncc3)CCCCN12`, with 17.2%; and `O=C(C[C@@H]1CC[C@@H]2[C@H](COC[C@H](O)CN2C(=O)Nc2cccc(Cl)c2)O1)NCCCN1CCOCC1`, with -32.8%. In the case of `CN1CCN(CCCNC(=O)c2ccc(/C=C3\Oc4ccccc4N(Cc4ccc(Cl)cc4)C3=O)cc2)CC1` it was 100% (active); in that of `C=C(C)Cn1c(N2CCCC2)nc2c1c(=O)[nH]c(=O)n2C`, -3.4%.

Turning to `COCC(=O)Nc1ccc2c(c1)OC[C@H](C)N(C(=O)c1cnccn1)C[C@@H](C)[C@H](OC)CN(C)C2=O`, the inhibition was -7.83%. In the case of `C[C@H](CO)N1C[C@H](C)[C@@H](CN(C)C(=O)Nc2ccc3c(c2)OCO3)Oc2ccc(NC(=O)NC3CCCCC3)cc2CC1=O` it was -23.2%; in that of `CC(C)CC1NC(=O)c2cc(Cl)ccc2-n2c1nc1ccccc1c2=O` (stereo not given), 6.69%. In the case of `CC[n+]1cc(C)ccc1/C=C/c1ccc(N(C)C)cc1` it was 86.7% (active); in that of `COc1cccc(-c2cnc3c(c2)C(=O)N([C@@H](C)CO)C[C@@H](C)[C@@H](CN(C)Cc2ccc(C(=O)O)cc2)O3)c1`, -16.9%. Consider `CO[C@H]1CN(C)C(=O)c2cc(NC(=O)c3ccc4c(c3)OCO4)ccc2OC[C@@H](C)N(CCC(F)(F)F)C[C@H]1C`, for which the inhibition was -3.09%. Then `CCOC(=O)c1c(C)[nH]c(C(=O)OCC(=O)c2ccc(OC)cc2OC)c1C`, with -7.09%; and `C=CC[C@@H](CC(=O)N[C@H](CO)Cc1ccccc1)C(=O)N[C@@H](COC(=O)[C@@H](CC=C)Cc1ccc(F)cc1)Cc1c[nH]c2ccccc12`, with 25.6%.

For the molecule `C[C@H]1CN([C@@H](C)CO)C(=O)c2cccc(NC(=O)c3ccncc3)c2O[C@H]1CN(C)C`, the inhibition is -1.05%. As for `O=C(c1cccc(F)c1)N1CCCCN2[C@@H](CO)[C@H](c3ccc(-c4cncnc4)cc3)[C@@H]2C1`, the inhibition is 2.95%. On to `C[C@@H]1CN([C@H](C)CO)C(=O)c2cc(NS(=O)(=O)c3cccs3)ccc2O[C@@H](C)CCCCO[C@H]1CN(C)Cc1ccc(C(F)(F)F)cc1`, for which the inhibition is 96.8% (active).

With `C[C@H](CO)N1C[C@H](C)[C@H](CN(C)C(=O)NC2CCCCC2)OCCCC[C@H](C)Oc2ccc(NC(=O)Nc3ccc4c(c3)OCO4)cc2C1=O`, the inhibition was 29.3%. Regarding `CC(OC(=O)/C=C/c1ccccc1)C(=O)NC1CCCCC1C` (stereo not given), the inhibition was -9.75%. On to `COc1cccc(S(=O)(=O)N2CCCCN3[C@H](C2)[C@@H](c2ccc(C4=CCCCC4)cc2)[C@@H]3CO)c1`, for which the inhibition was 12.7%. For `OCCCNc1nccc(-c2cc(Nc3cccc(Cl)c3)ncn2)n1`, the inhibition is 107% (active). Then `CN(C(=O)CSc1nnc(C2CC2)n1C)C1CCCc2ccccc21` (stereo not given), with 8.2%; and `COC(=O)C[C@@H]1CC[C@H]2[C@H](COc3ccc(NC(=O)c4ccccc4F)cc3C(=O)N2C)O1`, with 9.97%; and `C[C@@H]1CN([C@@H](C)CO)C(=O)Cc2cc(NC(=O)CCCN(C)C)ccc2O[C@@H]1CN(C)Cc1ccc(-c2ccccc2)cc1`, with 10.4%.

On to `COC(=O)Cn1c(O)c(N=NC(=O)OC)c2ccccc21`, for which the inhibition is 8.64%. Then `Cc1nc2c(c(C)nn2-c2ccccc2)c(C)c1C`, with 12.6%. Then `COc1ccc(/C(N)=N/OC(=O)Cc2ccccc2)cc1`, with -143%; and `Cc1ccc(S(=O)(=O)CCC(=O)Nc2nnc(CC(C)C)s2)cc1`, with 82.8% (active).

Take `CCCNC(=O)Nc1ccc2c(c1)C(=O)N(C)C[C@@H](OC)[C@H](C)CN(C(=O)C1CCCCC1)[C@H](C)CO2`: the inhibition is 12.3%. `CC(C)C#Cc1ccc([C@H]2[C@@H](CO)N3CCCCN(C(=O)Nc4ccccc4)C[C@H]23)cc1`: the inhibition is 7.15%. Then `C[C@H](CO)N1C[C@H](C)[C@@H](CN(C)C(=O)NC2CCCCC2)Oc2c(NC(=O)Nc3ccc(F)cc3)cccc2C1=O`, with -8.27%; and `CSc1nc(-c2ccccc2)nc(C(Cl)Cl)n1`, with 99.3% (active); and `Cc1noc(C)c1S(=O)(=O)Nc1ccc2c(c1)CC(=O)N([C@@H](C)CO)C[C@@H](C)[C@@H](CN(C)C(=O)Nc1ccc(C(F)(F)F)cc1)O2`, with 4.57%. Turning to `O=C(C[C@@H]1CC[C@@H]2[C@H](COC[C@H](O)CN2Cc2cccc(C(F)(F)F)c2)O1)NCc1ccc(F)cc1`, the inhibition is 19.6%. In the case of `O=C1OCC2=C1C(c1ccc(Cl)cc1)c1cc3c(cc1O2)OCO3` (stereo not given) it was 11%.

`COc1cccc(CNC(=O)c2nnn(CC(=O)Nc3cc(C)ccc3C)c2N)c1`: the inhibition was 5.68%. `COc1ccccc1-c1cn(CC[C@H]2CC[C@@H](NC(=O)Cc3ccccn3)[C@@H](CO)O2)nn1`: the inhibition is -1.82%.
